Mdm2-MdmX inh – inhibitors of human Mdm2-MdmX association, primary screen, cell-based, luminescence, split luciferase, SaOS-2, uHTS | Protein Mdm4 (Homo sapiens) + E3 ubiquitin-protein ligase Mdm2 (Homo sapiens), … | SaOS-2 split-luciferase Mdm2/MdmX complementation | inhibition, % at 8 µM | hit rate 3% among 330,000;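 active means inhibition of at least 50% at 8 µM in the primary screen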
Target sequence (O15151 whole entry, looked up): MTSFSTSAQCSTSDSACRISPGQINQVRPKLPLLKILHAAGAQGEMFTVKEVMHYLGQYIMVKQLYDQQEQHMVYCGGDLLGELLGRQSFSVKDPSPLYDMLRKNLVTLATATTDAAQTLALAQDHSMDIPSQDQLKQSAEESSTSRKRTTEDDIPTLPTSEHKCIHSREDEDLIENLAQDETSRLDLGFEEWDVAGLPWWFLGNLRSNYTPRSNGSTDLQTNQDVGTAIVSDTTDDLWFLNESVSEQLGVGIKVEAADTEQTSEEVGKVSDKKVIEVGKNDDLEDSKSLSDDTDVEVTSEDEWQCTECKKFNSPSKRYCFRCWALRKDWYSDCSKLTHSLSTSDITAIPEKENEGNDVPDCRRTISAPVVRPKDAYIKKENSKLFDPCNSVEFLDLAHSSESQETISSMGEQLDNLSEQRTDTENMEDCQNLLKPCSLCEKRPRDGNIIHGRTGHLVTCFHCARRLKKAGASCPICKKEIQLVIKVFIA
Target sequence (Q00987 whole entry, looked up): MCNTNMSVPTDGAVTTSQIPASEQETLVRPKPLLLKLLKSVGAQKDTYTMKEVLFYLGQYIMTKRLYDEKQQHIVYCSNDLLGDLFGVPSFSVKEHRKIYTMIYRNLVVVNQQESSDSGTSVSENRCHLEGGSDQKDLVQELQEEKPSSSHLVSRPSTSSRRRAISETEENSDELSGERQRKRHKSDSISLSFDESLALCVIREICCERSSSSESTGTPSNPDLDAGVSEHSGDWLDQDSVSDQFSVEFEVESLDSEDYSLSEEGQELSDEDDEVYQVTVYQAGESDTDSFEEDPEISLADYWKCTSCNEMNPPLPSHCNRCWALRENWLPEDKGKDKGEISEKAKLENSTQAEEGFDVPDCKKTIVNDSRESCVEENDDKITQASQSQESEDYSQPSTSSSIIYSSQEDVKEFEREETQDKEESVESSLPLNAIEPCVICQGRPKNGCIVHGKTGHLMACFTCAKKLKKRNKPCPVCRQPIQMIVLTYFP
GRIN3A LBD mod – binders of NR3A ligand-binding domain, primary screen, biophysical, differential scanning fluorimetry, uHTS. NR3A LBD differential scanning fluorimetry, Tm shift; 0% = protein alone, 100% = glycine-bound protein. hit rate 2.5% among 340,000. Tm shift relative to glycine control, % at 25 µM. AID 1259313, 2017;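 active means melting temperature shift of at least 10% of the positive control shift, at one fixed dose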
Gli-Sufu antag – Gli-Sufu pathway antagonists, primary screen, luciferase luminescence, Sufu-KO-LIGHT cells, uHTS; inhibition, % at 5 µM; Sufu-KO-LIGHT fibroblasts, Gli luciferase reporter luminescence; hit rate 0.74% among 340,000; AID 588413, 2011;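 active means inhibition above about 55%, limit read from the data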;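 further: 0% = DMSO-treated cells and 100% = wells with medium but no cells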
MPTP inh – mitochondrial permeability transition pore inhibitors, primary screen, biochemical, isolated mouse mitochondria, absorbance; Ca2+ swelling absorbance, 30 min; AID 602449, 2012; hit rate 1.4% among 360,000; inhibition, % at 10 µM;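 active means inhibition of 50% or more, scaled per plate between neutral and stimulator controls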;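 further: 0% = DMSO wells given calcium and 100% = 1 mM EGTA wells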
CSC inhib – cancer stem cell viability inhibitors, primary screen, luminescence | cancer stem cell-like cells viability | inhibition, % at 7.5 µM | hit rate 1.1% among 300,000; in the data active means inhibition above about 75%; tested in HMLE shEcad cells
Beta cell apopt – inhibitors of cytokine-induced beta cell apoptosis, primary screen, luminescence | INS-1E cytokine-induced death, ATP luminescence, 48 h; percent of positive-control rescue, neutral wells zero | AID 435005, 2010 | protection from apoptosis, % (concentration not given with the values) | hit rate 0.8% among 300,000;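 active means Every replicate reaches about 75%, or at least half do and their mean reaches it too, limit read from the data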;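 further: 0% = cytokine-treated negative control wells and 100% = positive control rescue; higher means more ATP so stronger rescue from cytokine killing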
Rh123 counter – fluorescence retest of MPTP screen hits in isolated mitochondria, single concentration; shares compounds with MPTP inh; membrane potential, Rhodamine 123 fluorescence; inhibition, % at 10 µM; hit rate 78% among 5,000; AID 624504, 2012; in the data active means inhibition above about 22%;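 further: 0% = DMSO vehicle and 100% = positive control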
MPTP abs DR – mitochondrial permeability transition pore inhibitors, dose response, biochemical, absorbance, uHTS hits; shares compounds with MPTP inh; isolated mitochondria swelling; IC50, µM; hit rate 58% among 780; in the data active means IC50 below about 20 µM
MPTP cs DR – fluorescent counter-screen in isolated mitochondria, dose response, counter-screen for MPTP inhibitor project, biochemical, fluorescence, uHTS hits. shares compounds with MPTP inh. isolated mitochondria counterscreen, fluorescence read-out. IC50, µM. hit rate 49% among 780. AID 651564, 2012; in the data active means IC50 below about 80 µM
* marks the source's active call; other numbers are inactive results; i = inactive; x = not tested or not shown. This is a sample that favours compounds with a hit; in the whole collection about 6.6% have one here.

SMILES | Mdm2-MdmX inh | GRIN3A LBD mod | Gli-Sufu antag | MPTP inh | CSC inhib | Beta cell apopt | Rh123 counter | others
O=C(Cc1ccc(Br)cc1)c1ccc(O)cc1O | -24.0 | 1.4 | -120.5 | 5.5 | 25.7 | -0.2 | x
Clc1ccc(OCCN2CCOCC2)cc1Cl | 5.1 | 3.5 | -8.3 | 0.1 | -7.6 | 1.3 | x
CCC(C)NC(=O)c1cc(-c2ccccc2O)on1 (stereo not drawn) | -85.3 | 7.0 | -20.7 | 52.9* | 7.1 | 0.3 | 1.4 | MPTP abs DR=i;MPTP cs DR=>80
CCOC(=O)c1ccc(NC(=S)Nc2ccc(Cl)cn2)cc1 | 9.2 | 2.9 | -11.0 | -1.1 | -6.2 | -8.6 | x
CCN(CC)CCNc1ccc(CO)c2sc3ccccc3c(=O)c12 | 47.5 | -0.8 | 4.5 | 59.7* | 31.7 | 39.8 | -6.4
COc1cc(/C=C/C(=O)OCC(=O)c2ccc[nH]2)ccc1O | x | x | x | 0.3 | x | x | x
CCCOc1cc(N(CC)CC)ccc1/C=C(/C#N)c1nc2ccc(C)cc2[nH]1 | 49.1 | 0.5 | 51.4 | 78.2* | 58.4 | 44.9 | 57.1*
CC(C)(C)C1=CC(=O)C(=O)C(C(C)(C)C)=C1 | 18.4 | 4.7 | -1.1 | 79.7* | 62.5 | -0.1 | 4.4
COC(=O)C[C@@H]1C[C@H]2c3cc(N(C)C)ccc3O[C@H]2[C@H](CO)O1 | x | x | x | -2.0 | x | x | x
Clc1ccc(OCCN2CCCCC2)cc1Cl | -9.7 | -7.2 | 2.6 | 2.4 | 19.5 | -0.2 | x
CCN(c1ccccc1)S(=O)(=O)c1cc(C(=O)Nc2ccc(Br)cc2)ccc1F | 28.9 | 9.7 | 7.2 | 96.7* | 19.4 | -1.2 | 88.8*
CN(Cc1cnn(-c2ccc(F)cc2)c1)C(=O)[C@H]1O[C@@H](n2ccc(=O)[nH]c2=O)[C@H](O)[C@@H]1O | x | x | x | -0.3 | x | x | x
O=C(Nc1cccc(Cl)c1)C1=Cc2cc(Cl)ccc2OC1 | 22.5 | 20.4* | -118.2 | 95.1* | 6.0 | -2.4 | 109.5*
COC(=O)c1cc(Cl)c(NC(=O)/C=C/c2ccc(Cl)cc2Cl)cc1OC | -4.0 | 4.3 | -10.7 | 83.4* | 27.3 | 3.6 | 2.6 | MPTP abs DR=i;MPTP cs DR=4.36*
O=C(CSc1nc2cc(Cl)c(Cl)cc2[nH]1)c1ccc2c(c1)OCO2 | 7.2 | 17.5* | -1.4 | 78.4* | -2.1 | -16.1 | 72.6*
O=C(NCc1ccc(Cl)cc1)C1=Cc2cc(Cl)ccc2OC1 | 8.9 | 0.8 | 3.0 | 78.1* | x | -1.3 | 89.3*
O=[N+]([O-])c1ccc(NC(=S)NCCc2ccccc2)cc1 | 14.8 | 34.6* | 21.3 | 86.6* | 52.6 | 7.6 | 88.2*
C=CCNC(=O)c1c(CSc2ccc(Cl)cc2)noc1C(=O)NCCC | -19.7 | -14.1 | 6.5 | -0.6 | 14.1 | 1.3 | x
Cc1nn(-c2ccccc2)c(N)c1-c1ccccc1 | -24.2 | 1.4 | -17.3 | 0.3 | 6.6 | -2.7 | x
O=C(Nc1cccc(Br)c1)Oc1cccc2cccnc12 | x | x | x | 75.4* | x | x | 101.8*
Cn1nc(-c2ccccc2)cc1NC(=O)Nc1ccc(F)cc1 | -16.9 | -3.7 | 34.6 | 65.6* | -8.2 | 2.9 | 80.7*
O=S(=O)(c1ccc(NC(=S)NCCc2ccccc2)cc1)N1CCOCC1 | -16.5 | 23.9* | 3.4 | 66.6* | 27.7 | -6.5 | 85.1*
CCN(CC)S(=O)(=O)c1ccc(Cl)c(C(=O)Nc2ccc(Cl)cc2[N+](=O)[O-])c1 | 44.4 | -4.8 | 27.4 | 91.0* | 6.8 | 99.7* | 91.7*
COc1ccc(C(=O)NCCCOc2cccnc2)cc1OC1CCN(C(C)=O)CC1 | 15.4 | 3.1 | 7.1 | 0.1 | -8.0 | 15.3 | x
